Screening results deposited in PubChem BioAssay by National Center for Advancing Translational Sciences (NCATS).
FLuc inh – inhibitors of firefly luciferase; purified firefly luciferase, luminescence, 8 min; Potency, µM (series often up to 57.1 µM), without a hit: at the highest dose activity change, negative = inhibition, most hits filed as inhibitors; actives 2.2% (n = 72,000); further: nearly all actives have a fitted effect of over 40% in size
Target sequence (P08659 whole entry, looked up): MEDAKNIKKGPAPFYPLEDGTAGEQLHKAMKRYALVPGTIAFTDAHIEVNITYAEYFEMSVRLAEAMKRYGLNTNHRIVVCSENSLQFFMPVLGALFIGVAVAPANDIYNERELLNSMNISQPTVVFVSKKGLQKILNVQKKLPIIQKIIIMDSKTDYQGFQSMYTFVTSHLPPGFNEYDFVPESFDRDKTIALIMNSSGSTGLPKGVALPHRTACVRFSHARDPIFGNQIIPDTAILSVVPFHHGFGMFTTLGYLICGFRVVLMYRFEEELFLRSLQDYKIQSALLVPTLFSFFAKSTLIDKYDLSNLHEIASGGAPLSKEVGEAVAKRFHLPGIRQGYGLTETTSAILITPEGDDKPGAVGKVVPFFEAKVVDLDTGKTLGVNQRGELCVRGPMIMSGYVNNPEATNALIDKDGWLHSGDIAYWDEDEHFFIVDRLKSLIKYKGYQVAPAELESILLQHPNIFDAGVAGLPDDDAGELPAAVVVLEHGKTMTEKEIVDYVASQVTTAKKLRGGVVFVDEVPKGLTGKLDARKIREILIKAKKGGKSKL
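Substrate buffer containing 10 uM ATP (pH 7.2 imidazole, Mg2+, KCl, detergent, BSA) is dispensed, compound pinned in, then luciferase/luciferin detector mix added. After 8 min at ambient temperature, light output is measured.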
15-hLO inh – 15-hLO (ALOX15) enzyme inhibition | purified 15hLO-1, xylenol orange hydroperoxide absorbance | AID 887 | Potency, µM (titrated, usually from 57.1 µM), for the others: at the highest dose activity change, negative = inhibition, hits mostly inhibitors | actives 1.4% (n = 74,000) | P16050; further: nearly all actives have a fitted effect of over 55% in size
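Compounds were preincubated 15 min at room temperature with 40 nM purified human enzyme (25 mM Hepes pH 7.5, 0.01% Triton X-100); 50 uM arachidonic acid reacted 6 min. Fe-xylenol orange detection, 30 min, absorbance ratio 573/405 nm.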
HADH2 inhib – blocks human hydroxyacyl-CoA dehydrogenase type II. actives 3.4% (n = 73,000). Q99714. Potency, µM (doses to about 57.1 µM), for the others: at the top dose activity change, negative = inhibition, usual class: inhibitors. recombinant HADH2, NADH fluorescence, beta-hydroxybutyryl-CoA. AID 886; further: nearly all actives have a fitted effect of over 60% in size
Target sequence (Q99714 whole entry, looked up, one chain of several): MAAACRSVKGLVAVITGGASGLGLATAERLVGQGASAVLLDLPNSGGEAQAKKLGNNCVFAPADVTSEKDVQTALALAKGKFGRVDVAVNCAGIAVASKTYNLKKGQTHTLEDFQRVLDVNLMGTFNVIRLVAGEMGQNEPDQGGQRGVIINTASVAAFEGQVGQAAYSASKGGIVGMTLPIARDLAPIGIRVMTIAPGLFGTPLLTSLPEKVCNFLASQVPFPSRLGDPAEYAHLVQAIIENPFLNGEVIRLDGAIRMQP
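NADH fluorescence (ex 360/em 450 nm) read every 30 s for 4 min; activity taken as last-minus-first time point difference. Enzyme 20 nM, NAD+ 1 mM, beta-hydroxybutyryl-CoA 90 uM, pH 9.0 Tris buffer.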
ERK AVP inh – inhibitors of vasopressin-stimulated ERK signaling pathway; HEK293-V1b, vasopressin-stimulated pERK AlphaScreen; Potency, µM (doses to about 57.5 µM), for the others: at the top dose activity, negative = inhibition, actives largely listed as inhibitors; AID 995; actives 0.99% (n = 72,000); further: nearly all actives have a fitted effect of over 55% in size
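Phosphorylated ERK1/2 detected via AlphaScreen bead proximity in lysates of V1b-expressing HEK293 cells given 25 nM vasopressin for 5 min after 30 min compound exposure (37 °C). AC50 from Hill equation; basal DMSO 0%, vasopressin 100%.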
PK Bst – modulators of Bacillus stearothermophilus pyruvate kinase | purified pyruvate kinase, luminescence ATP production; ribose 5-phosphate activator present at AC10 | Potency, µM | actives 1.2% (n = 51,000) | AID 361; in the data active means potency below about 11 µM; inconclusive means mostly about 12 µM to 25 µM;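 the screen sought inhibitors and activators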;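 further: scaled between full activation by ribose 5 phosphate and full inhibition by luteolin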
HSD17B inhib – HSD17B dehydrogenase inhibition; Q99714; recombinant HSD17B10, NADH fluorescence kinetic; Potency, µM (series often up to 57.1 µM), inactives show at the highest dose activity change, negative = inhibition, hits mostly inhibitors; actives 7.6% (n = 75,000); AID 893;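 further: the protocol describes HADH2 (HSD17B10) and not the HSD17B4 of the title; nearly all actives have a fitted effect of over 70% in size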
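20 nM HADH2, pH 9.0 Tris/Tween; cpd preinc 15 min RT; start w/ 1 mM NAD+ + 90 uM b-hydroxybutyryl-CoA; kinetic fluor ex360/em450 q30s x 4 min; delta last-first.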
* hit, by the source's call; i = inactive; ? = inconclusive; . = not tested or not shown; ! = not active in a repeat; [ ] = dose if it differs, or a comment. The list is not random: actives were taken first. Their share in the collection is about 11%. Unless noted, the call rests on the fitted dose curve; in most records, active means well fitted curve in the direction sought with a large enough effect; inconclusive means small, poorly fitted or top-dose-only effect, or another doubt; inactive means no such curve, though single readings can be large; an effect the other way counts as inactive or inconclusive. Unless noted, on the % scale 0 is the no-effect control and ±100 the full control effect; potency means the concentration at half of the fitted maximal effect.

SMILES | FLuc inh | 15-hLO inh | HADH2 inhib | ERK AVP inh | PK Bst | HSD17B inhib
Cn1c2ccccc2c2c(C(=O)N3CCC4(CC3)OCCO4)cn(C3CCCCC3)c(=O)c21 | -1% | -6% | 32µM* | -3% | >57 | 25µM*
CCC1CN2CCc3cc(OC)c(OC)cc3C2CC1CC1NCCc2cc(OC)c(OC)cc21 (centres undefined) | . | -21% | . | -17% | . | ?
Cc1nc2c(c(C)nn2-c2ccccc2)c(C)c1CCC(=O)N1CCC2(CC1)OCCO2 | . | 0% | ? | . | . | 25µM*
CN(C)c1ccc(N(C)C)cc1 | . | ? | 3.2µM* | -16% | . | -6%
CC1=NN(c2ccccc2)C(=O)[C@@H]1N=Nc1ccc([As](=O)(O)O)c(O)c1 | -2%[11.4 µM] | -6%[11.4 µM] | -23%[11.4 µM] | 14%[11.5 µM] | . | 1%[11.4 µM]
O=C(c1ccc2nc(-c3ccco3)c(-c3ccco3)nc2c1)N1CCC2(CC1)OCCO2 | -18% | 4µM* | 4µM* | ? | >57 | ?
CCn1nc(-c2cccs2)nc2c(=O)n(C)c(=O)nc1-2 | 0% | -16% | ? | 8% | >57 | 25µM*
Cc1cccn2c(=O)c3cc(C(=O)N4CCC5(CC4)OCCO5)n(C)c3nc12 | 1% | -5% | 20µM* | 21% | >57 | -29%
Cc1sc2ccccc2c1CC1=NCCN1 | -1% | 8% | ? | -6% | . | 25µM*
COC(=O)C(C)Oc1cc(C)cc2oc(=O)c3c(c12)CCC3 (centres undefined) | 4% | -2% | 13µM* | ? | >57 | 25µM*
CC[C@H](CO)NC(=O)[C@@H]1C=C2c3cccc4[nH]cc(c34)C[C@@H]2N(C)C1 | 1% | 7% | 25µM* | -14% | . | 32µM*
CN1C[C@@H](CO)C=C2c3cccc4[nH]cc(c34)CC21 (some centres undefined) | . | 2%[25.6 µM] | . | -7% | . | 10µM*
CC(C)[C@H]1C(=O)N2CCC[C@@H]2[C@]2(O)O[C@@](NC(=O)[C@H]3C=C4c5cccc6[nH]cc(c56)C[C@H]4N(C)C3)(C(C)C)C(=O)N12 | -1%[11.4 µM] | . | -16% | . | . | .
O.O.[NH-]C1(C(=O)O)CCCC1.[NH-]C1(C(=O)O)CCCC1.[Ni+2] | 0%[11.4 µM] | 0%[11.4 µM] | 11%[11.4 µM] | 10%[11.5 µM] | . | 1%[11.4 µM]
C[C@@]12Cc3cnc(-c4ccccc4)nc3C[C@@H]1CC[C@@H]1[C@H]3CC[C@@](C)(O)[C@]3(C)CC[C@@H]12 | 3%[11.4 µM] | 7%[11.4 µM] | -5%[11.4 µM] | -7%[11.5 µM] | . | -4%[11.4 µM]
C[C@@H]1CC[C@@H]2N(C1)C[C@H]1[C@@](O)([C@H](O)C[C@]3(O)[C@H]4CC[C@H]5[C@]6(O)O[C@]4(C[C@]13O)[C@@]5(C)CC[C@@H]6O)[C@@]2(C)O | 0%[11.4 µM] | 1%[11.4 µM] | 0%[11.4 µM] | -8%[11.5 µM] | . | 17%[11.4 µM]
COc1ccc(-n2c(SC)nc3ccccc3c2=O)cc1 | 1%[25.5 µM] | . | . | . | >11 | .
O=C1N[C@@]2(CN3CCC2CC3)C(=O)N1CN(Cc1ccccc1)c1ccccc1 | 3%[11.4 µM] | 7%[11.4 µM] | 8%[11.4 µM] | 0%[11.5 µM] | . | 9%[11.4 µM]
CCOC(=O)Nc1ccc(NCc2ccc(F)cc2)nc1N | -3% | ? | 25µM* | ? | . | 32µM*
NNC(N)=S | . | -10% | ? | -12% | . | 1%
CCCCCCCCCCCCCC(=O)O[C@H]1[C@@H](C)[C@@]2(O)[C@@H](C=C(CO)C[C@]3(O)C(=O)C(C)=C[C@@H]23)C2C(C)(C)[C@]21OC(C)=O (some centres undefined) | -4% | -21% | ? | 20% | . | -20%
Cc1cc(OCC(=O)OC(C)C)c2c3c(c(=O)oc2c1)CCCC3 | . | -13% | 31% | . | . | 32µM*
S=C(S)N1CCCC1 | -11% | ? | 0.25µM* | ? | . | 25µM*
S=C=Nc1cccc2ccccc12 | . | ? | 25µM* | -4% | . | 13µM*
O=C1C=Cc2ccccc2C1=O | . | ? | 4µM* | . | . | 32µM*
SMILES | FLuc inh | 15-hLO inh | HADH2 inhib | ERK AVP inh | PK Bst | HSD17B inhib
COc1cc2[nH]c(=O)n(-c3ccccc3)c(=O)c2cc1OC | 1% | 5% | ? | -17% | >57 | 32µM*
CC1CC[C@@]2(OC1)O[C@@H]1[C@@H](O)[C@H]3C4CC[C@H]5C[C@@H](O[C@@H]6O[C@H](CO)[C@H](O[C@@H]7O[C@H](CO)[C@@H](O)[C@H](O[C@@H]8OC[C@@H](O)[C@H](O)[C@H]8O)[C@H]7O[C@@H]7O[C@H](CO)[C@@H](O)[C@H](O[C@@H]8O[C@H](CO)[C@@H](O)[C@H](O)[C@H]8O)[C@H]7O)[C@H](O)[C@H]6O)[C@H](O)C[C@]5(C)C4CC[C@]3(C)[C@H]1[C@@H]2C (some centres undefined) | . | -5%[25.6 µM] | . | 40µM* | . | 3%
N#CCCCC[N+]12CN3CN(CN(C3)C1)C2 | 4%[11.4 µM] | 9%[11.4 µM] | 4%[11.4 µM] | -1%[11.5 µM] | . | 1%[11.4 µM]
CO[C@@H]([CH2][Hg])CN1C(=O)c2ccccc2S1(=O)=O.Cn1c(=O)c2nc[nH]c2n(C)c1=O | -7%[11.4 µM] | ? | -8%[11.4 µM] | 11%[11.5 µM] | . | 1.6µM*
O=C(CSc1ccccc1)N1CCC2(CC1)OCCO2 | 3% | 8% | 25µM* | ? | i | 25µM*
CC(=O)[C@@H]1CC[C@H]2[C@H]3CC[C@H]4C[C@@H](O)CC[C@]4(C)[C@@H]3CC[C@]12C | 2% | -8% | 11% | -9% | . | -9%
C[C@H](CN(C)C)C(C#N)(c1ccccc1)c1ccccc1 | 2%[11.4 µM] | 5%[11.4 µM] | 5%[11.4 µM] | -25%[11.5 µM] | . | 6%[11.4 µM]
O=C1C=CC(=O)c2c(O)cccc21 | . | 2µM* | . | ? | . | 0.79µM*
CCOc1ccc(-c2cc(C(=O)N3CCC4(CC3)OCCO4)c3ccccc3n2)cc1 | 0.63µM* | -5% | ? | -9% | 0.71* | 7.9µM*
COC(=O)c1cc(COc2cc(C)cc3oc(=O)c4c(c23)CCC4)c(C)o1 | 1% | 4% | 29% | -14% | >57 | 13µM*
CN(C)CCC(C#N)(c1ccccc1)c1ccccc1 | 1%[11.4 µM] | 8%[11.4 µM] | -1%[11.4 µM] | -14%[11.5 µM] | . | 11%[11.4 µM]
Oc1ccc(Cl)cc1Cc1cc(Cl)ccc1O | . | 13µM* | -25% | -6% | . | -15%
CCCCCCCCC(=O)NCc1ccc(O)c(OC)c1 | -4% | 25µM*! | 16% | 9% | . | 2%
C[C@@]12CC[C@H]3[C@@H](CC[C@@H]4C[C@H](O)CC[C@]43C)[C@H]1CC[C@H]2O | -2% | 2% | -6% | -14% | . | 81%
CC(C)CCOC(=O)c1c(N)n(CC2CCCO2)c2nc3ccccc3nc12 (centres undefined) | -2% | -6% | 174% | 16% | >57 | 25µM*
CC(C)Cn1cc(C(=O)N2CCC3(CC2)OCCO3)c2c3ccccc3n(C)c2c1=O | 1% | 5% | -21% | -6% | >57 | 20µM*
C#CCN[C@@H](C)Cc1ccccc1 | 1% | 5% | 11% | -15% | . | -5%
CN1[C@@H]2CC[C@H]1CC(O[C@@H](c1ccccc1)c1ccccc1N)C2 (some centres undefined) | 1% | 12% | -8% | -7% | . | -3%
